# Results from PubChem BioAssay.
# Activity calls are given as the source filed them.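 Rule for the calls, unless noted: active = inhibition at or above 50% at 10 µM; inactive = inhibition below 50%.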
# Assays:
# [1] = inhibitors of TNFa-induced NFkB p65 translocation, primary screen, imaging, HUVEC, MLSMR starter and 10KST1 sets (AID 438;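 active = inhibition above 20% together with a positive visual image hit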;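 note: compound added about 3h40 before a 20 min TNFalpha stimulation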;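 for inhibition: signal is the nuclear over cytoplasmic p65 intensity ratio per well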); details: HUVEC TNFa-induced p65 nuclear translocation; cell count: measured here: nuclei count (cytotoxicity indicator), at 2.08 µM; inhibition: at 2 µM, stronger effect = higher value, 0% TNFa-plus-vehicle, 100% no-TNFa wells
# [2] = reduction of polyQ htt aggregates in cells – imaging, exon1htt(103Q)mCFP cells, high-content imaging, primary screen (AID 483;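 active = visual image review flags a hit and inhibition of aggregation exceeds 20%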;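 note: compound exposure lasted 3 days before fixation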;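 for nuclei count: percent of the per-plate median nuclei count of sample wells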); details: exon1htt(103Q)mCFP cell line, aggregate imaging, at 2 µM; inhibition of aggregation: stronger effect = higher value; nuclei count: measured here: cell count, toxicity
# [3] = endothelial E-selectin expression blockers – imaging, HUVEC, immunofluorescence, MLSMR starter and 10KST1 sets, primary screen (AID 487;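 active = visually confirmed hit in the image check and inhibition above 20%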;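 for inhibition: signal is fraction of cell area covered by stained E-selectin grains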;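 for nuclei count: 100% = median nuclei count of all wells on the same plate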); details: HUVEC TNFalpha-induced E-selectin immunofluorescence imaging, at 2 µM; inhibition: stronger effect = higher value; nuclei count: measured here: cell number, toxicity
# [4] = biological target: Voltage-gated potassium channel subunit beta-2 (Rattus norvegicus) (UniProt P62483); assay: inhibitors of rat Kvbeta2 reductase activity – biochemical, NADPH fluorescence, primary screen (AID 622;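 active = fluorescence slope higher than the sample average by over 3 SD, cut at about -0.22 in these data, passing the limit was not always enough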;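 note: slope of raw intensity against log time taken from 70 to 1610 s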); details: recombinant KvBeta, 4-cyanobenzaldehyde reduction, at 10 µM, stronger effect = higher value
# [5] = biological target: Voltage-gated potassium channel subunit beta-2 (Rattus norvegicus) (UniProt P62483); assay: enhancers of rat Kvbeta2 NADPH turnover – biochemical, NADPH fluorescence, primary screen (AID 623;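 active = NADPH fluorescence slope more negative than the mean of all samples by about 3 SD, 99.7% confidence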;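 note: fluorescence intensity change per second fitted from 20 to 320 s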); details: Recombinant KvBeta, NADPH fluorescence decrease slope, 10 min; at 10 µM; stronger effect = lower value
# [6] = biological target: Alpha-2C adrenergic receptor (Homo sapiens) (UniProt P18825); assay: compounds altering alpha2C-coupled GIRK flux – cell-based, HEK293 alpha2C/GIRK1/2, thallium flux, primary screen (AID 624;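 active = fluorescence slope after compound addition differing from the mean of all screened samples at 99.7% confidence, in either direction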;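 note: slope of fluorescence ratio to pre-addition baseline per second over 15 to 24 s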); details: thallium flux BTC fluorescence, at 10 µM, actives lie on both sides
# [7] = blockers of RIG-like receptor reporter activation – cell-based, Sendai virus stimulus, luciferase, 10K MLSCN set, TLR/RLR signaling modifier project, primary screen (AID 602276); details: HEK293 RL24 IRF3 luciferase reporter, at 10 µM, stronger effect = higher value;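 note: firefly luciferase from ISG56 promoter only with Renilla not read in this screen; 0% = Sendai virus plus DMSO and 100% = medium plus DMSO without virus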
# [8] = TLR3 IRF3 reporter activation blockers – cell-based, poly I:C stimulus, luciferase, 10K MLSCN set, primary screen (AID 602277;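 active = inhibition of the reporter signal at or above 50%; inactive = inhibition below 50%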); details: HEK293-TLR3 RL24 IRF3 luciferase reporter, at 10 µM, stronger effect = higher value
# Sequence of Alpha-2C adrenergic receptor (Homo sapiens) (P18825 whole entry, looked up): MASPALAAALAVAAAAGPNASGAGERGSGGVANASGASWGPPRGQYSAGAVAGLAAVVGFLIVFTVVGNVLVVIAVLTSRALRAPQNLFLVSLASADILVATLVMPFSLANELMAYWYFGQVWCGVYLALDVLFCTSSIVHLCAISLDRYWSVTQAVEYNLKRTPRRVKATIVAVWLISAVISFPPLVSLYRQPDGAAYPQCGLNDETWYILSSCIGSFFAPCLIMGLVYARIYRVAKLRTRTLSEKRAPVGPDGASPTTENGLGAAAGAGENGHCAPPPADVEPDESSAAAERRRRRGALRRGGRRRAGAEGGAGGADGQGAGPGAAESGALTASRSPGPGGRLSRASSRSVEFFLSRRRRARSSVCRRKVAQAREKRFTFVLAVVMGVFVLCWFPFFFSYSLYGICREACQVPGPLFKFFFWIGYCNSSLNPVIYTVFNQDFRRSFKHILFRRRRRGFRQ
# Sequence of Voltage-gated potassium channel subunit beta-2 (Rattus norvegicus) (P62483 whole entry, looked up): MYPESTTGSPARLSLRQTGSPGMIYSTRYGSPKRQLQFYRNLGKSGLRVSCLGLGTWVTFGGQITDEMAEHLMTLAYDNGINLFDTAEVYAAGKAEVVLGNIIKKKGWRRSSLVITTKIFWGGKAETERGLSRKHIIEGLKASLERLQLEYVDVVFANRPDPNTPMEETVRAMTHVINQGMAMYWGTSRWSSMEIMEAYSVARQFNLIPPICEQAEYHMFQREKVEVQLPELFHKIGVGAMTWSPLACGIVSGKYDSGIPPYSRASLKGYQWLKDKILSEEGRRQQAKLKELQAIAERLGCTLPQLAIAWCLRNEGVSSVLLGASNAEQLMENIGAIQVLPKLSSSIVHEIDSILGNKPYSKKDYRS
Compound,cell count [1],inhibition [1],inhibition of aggregation [2],nuclei count [2],inhibition [3],nuclei count [3],fluorescence slope [4],NADPH fluorescence slope [5],slope [6],inhibition [7],inhibition [8]
N#Cc1cnc(SCCc2ccccc2)nc1N,630,-13.1% (inactive),-5.2% (inactive),93.9%,-14.8% (inactive),108%,-0.291 (inactive),-5.5e-05 (inactive),0.00492 (inactive),-34% (inactive),-61.8% (inactive)
c1ccc2c(c1)Cc1cc(CN3CCOCC3)ccc1-2,343,-8% (inactive),-2.2% (inactive),110%,-77.5% (inactive),128%,-0.415 (inactive),-8.5e-05 (inactive),0.00531 (inactive),-50.9% (inactive),-105% (inactive)
Cc1ccc2c(CNCc3ccco3)cc(=O)oc2c1,712,7.3% (inactive),21.5% (inactive),87.6%,-10.2% (inactive),96.6%,-0.519 (inactive),-1.9e-05 (inactive),0.00495 (inactive),-18.6% (inactive),-70.4% (inactive)
CCOC(=O)c1sc(Nc2nc3c(OC)cccc3s2)nc1C,435,2.2% (inactive),-20.1% (inactive),106%,-20.5% (inactive),101%,-0.351 (inactive),2.5e-05 (inactive),0.00775 (inactive),-1.57% (inactive),-60.9% (inactive)
O=C(Nc1ccccc1)c1cnc2n(c1=O)CCS2,734,-18.7% (inactive),11.2% (inactive),106%,-25.4% (inactive),121%,-0.517 (inactive),-3.2e-05 (inactive),0.0079 (inactive),-16.4% (inactive),-44.7% (inactive)
CCc1cc2c(CN3CCN(CCO)CC3)cc(=O)oc2cc1O,396,1.3% (inactive),-12.5% (inactive),102%,-34.5% (inactive),60.8%,-0.0121 (active),1.7e-06 (inactive),0.00408 (inactive),17.8% (inactive),27% (inactive)
Cc1oc(C(=O)O)cc1CSCc1cc(C(=O)O)c(C)o1,403,-9.3% (inactive),-21.1% (inactive),102%,-15.5% (inactive),118%,-0.508 (inactive),3.2e-05 (inactive),0.00721 (inactive),-20.7% (inactive),-5.67% (inactive)
CCc1cccc(NC(=O)C2CCCN(S(=O)(=O)c3c(C)[nH]c(=O)[nH]c3=O)C2)c1 (stereo not drawn),325,-10.3% (inactive),0.8% (inactive),106%,-57.4% (inactive),104%,-0.405 (inactive),-3.6e-05 (inactive),0.0033 (inactive),9.85% (inactive),23.9% (inactive)
COc1ccc(S(=O)(=O)N(C)C2CCN(C)CC2)cc1,843,-2.3% (inactive),-6.3% (inactive),128%,-73.5% (inactive),114%,-0.548 (inactive),-5.5e-05 (inactive),0.00699 (inactive),7.34% (inactive),43.8% (inactive)
COc1ccccc1NC(=O)CSc1nnc(-c2ccncc2)n1CC1CCCO1 (stereo not drawn),626,20.6% (inactive),-8.1% (inactive),92.8%,25.2% (inactive),100%,-0.462 (inactive),-1.1e-06 (inactive),0.00619 (inactive),14.4% (inactive),98.5% (active)
Cc1ccc(NC(=O)C2CCCN(S(=O)(=O)c3cnc[nH]3)C2)cc1C (stereo not drawn),626,1.6% (inactive),11.8% (inactive),106%,-102% (inactive),134%,-0.527 (inactive),-2.9e-05 (inactive),0.00769 (inactive),20.9% (inactive),6.37% (inactive)
Cc1ccccc1NS(=O)(=O)c1cc(S(C)(=O)=O)ccc1Cl,552,7.7% (inactive),-3% (inactive),102%,-43.9% (inactive),119%,-0.436 (inactive),2.4e-05 (inactive),0.00562 (inactive),-5.83% (inactive),4.63% (inactive)
CN(C)c1ccc2c(c1)OC(N)=C(C#N)C2c1cccc(F)c1 (stereo not drawn),404,11.5% (inactive),-56.1% (inactive),3%,-8.8% (inactive),103%,-0.515 (inactive),1.1e-05 (inactive),0.0134 (active),36.6% (inactive),82.9% (active)
COc1ccc(N2CCN(CCCNC(=O)C3(S(=O)(=O)c4ccc(Cl)cc4)CC3)CC2)cc1,447,-6.2% (inactive),8.8% (inactive),101%,-86% (inactive),115%,-0.565 (inactive),1.2e-05 (inactive),0.00533 (inactive),-9.9% (inactive),-1.93% (inactive)
CCCCN(CC)CCNC(=O)c1cc2c(C)nc3ccccc3c2o1,656,0.3% (inactive),-11.7% (inactive),103%,-28.4% (inactive),110%,-0.544 (inactive),-3.2e-05 (inactive),0.00664 (inactive),5.91% (inactive),47% (inactive)
Cc1nnc2ccc(N3CCN(c4cccc(C(F)(F)F)c4)CC3)nn12,596,5.5% (inactive),-64.5% (inactive),32.1%,-68.3% (inactive),134%,-0.505 (inactive),-1.3e-05 (inactive),0.00619 (inactive),3.49% (inactive),11.9% (inactive)
CC(C)OCCCNC(=O)c1cc2c(s1)CS(=O)(=O)C2,215,1.9% (inactive),7.5% (inactive),80.8%,25.9% (inactive),103%,-0.352 (inactive),-5.6e-05 (inactive),0.0057 (inactive),5.68% (inactive),5.21% (inactive)
CCn1c(C)nc2cc(C(=O)OCCC(F)(F)F)ccc21,531,-9% (inactive),-1.8% (inactive),106%,6.2% (inactive),92.5%,-0.263 (inactive),-2.2e-05 (inactive),0.00759 (inactive),-16.4% (inactive),-104% (inactive)
Cc1nn(C)c(C)c1NC(=O)CCSc1nc(-c2ccco2)cc(C(F)(F)F)n1,491,-2.2% (inactive),10.3% (inactive),108%,23.6% (inactive),100%,-0.432 (inactive),-6.1e-05 (inactive),0.00599 (inactive),4.67% (inactive),-10.1% (inactive)
CCCOc1ccccc1NC(=O)c1c(-c2ccccc2)noc1C,800,4.6% (inactive),8.8% (inactive),111%,-43.4% (inactive),112%,-0.584 (inactive),-1.4e-05 (inactive),0.00575 (inactive),10.6% (inactive),25.8% (inactive)
c1ccc(Cn2nnc3c(N4CCCCCC4)ncnc32)cc1,525,-4.2% (inactive),35.8% (inactive),76.5%,-63.4% (inactive),95.6%,-0.55 (inactive),-2.5e-05 (inactive),0.0062 (inactive),-20.2% (inactive),-76.6% (inactive)
COCCn1c(C)cc(C(=O)CSc2nc3ccccc3c(=O)[nH]2)c1C,287,-9.5% (inactive),-2.6% (inactive),95.3%,-22.3% (inactive),114%,-0.595 (inactive),-3.8e-05 (inactive),0.00437 (inactive),-28% (inactive),-89.1% (inactive)
Cn1cnc(S(=O)(=O)Nc2ccc(C(F)(F)F)cc2)c1,480,2.2% (inactive),-3.4% (inactive),117%,14.3% (inactive),103%,-0.357 (inactive),-6.4e-05 (inactive),0.00601 (inactive),2.5% (inactive),18% (inactive)
Cc1ccccc1-n1nnc2c(=O)oc3ccccc3c21,345,-1.6% (inactive),20.9% (inactive),98.5%,-83% (inactive),96.8%,-0.347 (inactive),-3.7e-05 (inactive),0.00409 (inactive),12.8% (inactive),26.7% (inactive)
C=CCOc1ccc(/C(CC)=N/O)c(OC)c1,387,15.3% (inactive),-5.5% (inactive),54.4%,-29.6% (inactive),117%,-0.442 (inactive),-3.1e-05 (inactive),0.00515 (inactive),-7.92% (inactive),0.412% (inactive)
CCOC(=O)CSC1=C(C#N)C(c2ccc(C)o2)CC(=O)N1 (stereo not drawn),557,14.4% (inactive),29.1% (inactive),3.4%,-60% (inactive),95%,-0.511 (inactive),-2e-05 (inactive),0.00803 (inactive),10.4% (inactive),87.6% (active)
O=C(NCC1COc2ccccc2O1)c1ccccc1 (stereo not drawn),279,-1.7% (inactive),-0.5% (inactive),104%,7.4% (inactive),90.3%,-0.62 (inactive),3.5e-06 (inactive),0.00453 (inactive),-21% (inactive),-82.8% (inactive)
O=C(CCSc1nccn1Cc1ccccc1)N1CCOCC1,447,-6.8% (inactive),-9.1% (inactive),93.1%,-7.8% (inactive),80.8%,-0.524 (inactive),-5.2e-05 (inactive),0.00524 (inactive),1.9% (inactive),-9.28% (inactive)
